# The panel holds about 83,000 compounds, 20% with a hit somewhere; the sample as a whole holds those more often.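 How to read the values: 0–100, growth inhibition (40 = 60% inhibited); 0, no net growth; -100 to 0, cell death (-40 = 40% of starting cells died; -100 = all dead).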 A number with no mark means an inactive call. Activity calls are given as the source filed them. Rule for the calls: active = growth percent below 10; inactive = the rest.
# Test system: HL-60(TB) leukemia
# Experiment: NCI-60 one-dose screen, 48 h (100 = growth as untreated, 0 = no growth, -100 = all killed)
# Details: 10 µM unless noted
row,Structure (SMILES),growth
1,O=C(/C=C1\C=CN(CCCCCCF)c2ccccc21)n1ccc2ccccc21,109%
2,Cc1nc(-c2cc3ccccc3c(N3CCN(C)CC3)n2)cs1,97.2%
3,COC(=O)C1CCCN(S(=O)(=O)/N=C2\NC(=O)NC2=C(Cl)Cl)C1 (stereo not given),73.6%
4,CC(C)(C)c1ccc(C(=O)Nc2sc3c(c2C(N)=O)CC/C(=N\O)C3)cc1,4.37% (active)
5,Cc1cc(O)c2c(c1)C(=O)C(c1c(C)cc3c(c1O)C(=O)C=CC3=O)=CC2=O,55%
6,CCOC(=O)c1ccc(NC2=CC(=O)C(C)=C(C)C2=O)cc1,53%
7,Nc1cc(-c2c[nH]c3ccc(F)cc23)nc2cc(-c3c[nH]c4ccc(F)cc34)nn12,-37.6% (active)
8,COc1ccc(/C(=N\NC(N)=S)c2ccc(Cl)cc2)cc1OC,13.2%
9,O=S(=O)(Oc1ccc(-c2cn3ccsc3n2)cc1)c1cccc(C(F)(F)F)c1,101%
10,CC1OC(O[C@@H]2[C@H](O)C(CO)OC(O[C@H]3COC(O[C@H]4CC[C@]5(C)[C@H]6CC[C@]78OC[C@@]9(CC[C@](C)(C=O)C[C@H]97)C(=O)C[C@@]8(C)[C@]6(C)CC[C@H]5C4(C)C)[C@@H](O)[C@@H]3O)[C@H]2OC2OC[C@@H](O)[C@@H](O)[C@@H]2O)[C@@H](O)[C@@H](O)[C@H]1O (stereo not given in full),101%
11,Brc1ccc(-c2cc(-c3ccc4c(c3)OCCO4)n[nH]2)s1,3.16% (active)
12,COc1ccc([C@@H]2c3[nH]c4ccccc4c3C[C@H]3C(=O)N(C4CCN(CC5CCCCC5)CC4)CC(=O)N23)c(OC)c1,47.7%
13,CC1(C)[C@@H](O)CC[C@]2(C)[C@H]3CC[C@@H]4[C@H]5[C@H](C(=O)/C=C\c6ccc([N+](=O)[O-])cc6)CC[C@]5(O)CC[C@@]4(C)[C@]3(C)CC[C@@H]12,27.9%
14,CN1CCN(Cc2ccc(NC(=O)c3cncc(C#Cc4cnc5ccc(NCCCO)nn45)c3)cc2C(F)(F)F)CC1,-8.59% (active)
15,NS(=O)(=O)c1cccc(Nc2nc(SCC(=O)c3ccc(Cl)cc3)nc3c2CCC3)c1,111%
16,COCCC[C@H]1O[C@@](O)([C@H](C)[C@@H]2CC(OC)C(O)/C=C(C)/C=C(C)/C=C(\C)C(OC3O[C@@H](C)[C@H](O)C(O)[C@@H]3O)C(C)/C=C(C)/C=C(OC)/C=C(\C)C(=O)O2)C(OC)C(O)[C@]1(C)O[C@H]1C[C@@H](O)[C@H](O[C@H]2C[C@](C)(O)[C@H](O)C(C)O2)C(C)O1 (stereo not given in full),36%
17,C#C[C@]1(O)CC[C@H]2[C@@H]3CC=C4c5sc(C6CC6)nc5CC[C@]4(C)[C@H]3CC[C@@]21C,58.8%
18,CC[C@H](C)[C@H]1NC(=O)[C@@H]([C@H](O)C(C)C)NC(=O)[C@@H](C)N(C)C(=O)[C@H](C)N(C)C(=O)[C@H](CC(C)C)NC(=O)[C@H](CC(C)C)N(C)C(=O)[C@H](C)N(C)C1=O,-19.4% (active)
19,C#C[C@]1(O)CC[C@H]2[C@@H]3CC=C4c5sc(-c6ccc(OC)cc6)nc5CC[C@]4(C)[C@H]3CC[C@@]21C,21.1%
20,COc1ccc2c(c1)c(-c1cc(N)n3nc(-c4cn(C)c5ccc(OC)cc45)cc3n1)cn2C,5.19% (active)

row,Structure (SMILES),growth
1,N#C/C(=C\c1ccc(-c2ccc(Cl)cc2)o1)C(=O)Nc1ncc(Cc2ccc(Br)cc2)s1,50%
2,N#Cc1c(-c2cccs2)cc(-c2cnccn2)nc1SCC(=O)N/N=C/c1ccccc1,110%
3,O=C(CCn1c[n+](CC(=O)c2ccc(-c3ccccc3)cc2)c2ccccc21)Nc1cccc2cccnc12,-42.3% (active)
4,C/C(=C(/C)C1CC1CCN(C(=O)c1ccccn1)S(=O)(=O)c1ccc(C)cc1)C1CCCCC1 (stereo not given),97.4%
5,C=C1CC[C@H]2[C@@](C)(CCC3OC(c4ccc(OCc5cn(C6CC(OC(C)=O)C(OC(C)=O)C(COC(C)=O)O6)nn5)cc4)OC[C@]32C)[C@@H]1/C=C/C1=CCOC1=O (stereo not given in full),56.2%
6,CN(C)C(=O)c1ccccc1-n1cnc2ccccc2c1=O,99.1%
7,O=C(O)c1ccc(-n2cc(CNc3ccc(F)cc3)c(-c3ccc(C(F)(F)F)cc3)n2)cc1,87.1%
8,C#C[C@]1(O)CC[C@H]2[C@@H]3CC=C4c5sc(Nc6cc(OC)ccc6OC)nc5CC[C@]4(C)[C@H]3CC[C@@]21C,-5.2% (active)
9,CC(=O)N1N=C(c2cccc(-n3cccc3)c2)CC1c1cccc(F)c1 (stereo not given),108%
10,CN(C)CCCNc1c2ccc(Cl)cc2nc2c1oc1ccc(Cl)cc12,-53.9% (active)
11,N#CC1=C2NCCCNc3oc(nc3C#N)Cc3ccccc3CC(=N1)O2,62.9%
12,O=C(NNc1nc2cc(F)ccc2n2c(CN3CCCC3)ccc12)c1cnccn1,-30.9% (active)
13,Cc1ccc2c(n1)C(=O)C(Cl)=C(Nc1ccc(C)c(C)c1)C2=O,58.4%
14,COc1cc(-c2ccc3ncnc(NC(C)c4ccccc4)c3c2)cnc1OC (stereo not given),43.2%
15,Cc1ccc([C@H]2c3[nH]c4ccccc4c3C[C@H]3C(=O)N(CCCCCCC(=O)NO)CC(=O)N23)s1,50.1%
16,CCOC(=O)c1c(NCC(=O)Nc2ccc(Br)cc2)sc2c1CCCC2,28.9%
17,C#CCOc1ccc(/C=N\Nc2nc(-c3ccc(C)cc3)cs2)cc1OC,69.5%
18,O=C(NNc1nc2cc(F)cc(F)c2n2cccc12)c1cccnn1,3.63% (active)
19,NS(=O)(=O)c1ccc(CCn2c(-c3ccc(C(=O)O)cc3)nc(-c3ccccc3)c2-c2ccccc2)cc1,101%
20,CCOc1ccc(C(=O)Nc2ncc(Cc3ccc(F)cc3)s2)cc1,1.55% (active)

# Source: PubChem BioAssay (NCI)
